According to the supplement of paper PMC11732987, “Enantioselective OTUD7B fragment discovery through chemoproteomics screening and high-throughput optimisation” (Communications Chemistry, 2025):

Columns and labels:
Experiment in all cases: log2 ratio of Biotin-Ahx-Ub-VS probe labelling (fragment/DMSO); higher = less target engagement (more negative = stronger competition), active = hit call of the paper (q ≤ 0.05, log2 ratio ≤ -1)
Settings in all cases: compound concentration: 200 uM; treatment time: 3 h
[1] = target: T1, USP42 (UniProt Q9H9J4)
T1 sequence (whole entry): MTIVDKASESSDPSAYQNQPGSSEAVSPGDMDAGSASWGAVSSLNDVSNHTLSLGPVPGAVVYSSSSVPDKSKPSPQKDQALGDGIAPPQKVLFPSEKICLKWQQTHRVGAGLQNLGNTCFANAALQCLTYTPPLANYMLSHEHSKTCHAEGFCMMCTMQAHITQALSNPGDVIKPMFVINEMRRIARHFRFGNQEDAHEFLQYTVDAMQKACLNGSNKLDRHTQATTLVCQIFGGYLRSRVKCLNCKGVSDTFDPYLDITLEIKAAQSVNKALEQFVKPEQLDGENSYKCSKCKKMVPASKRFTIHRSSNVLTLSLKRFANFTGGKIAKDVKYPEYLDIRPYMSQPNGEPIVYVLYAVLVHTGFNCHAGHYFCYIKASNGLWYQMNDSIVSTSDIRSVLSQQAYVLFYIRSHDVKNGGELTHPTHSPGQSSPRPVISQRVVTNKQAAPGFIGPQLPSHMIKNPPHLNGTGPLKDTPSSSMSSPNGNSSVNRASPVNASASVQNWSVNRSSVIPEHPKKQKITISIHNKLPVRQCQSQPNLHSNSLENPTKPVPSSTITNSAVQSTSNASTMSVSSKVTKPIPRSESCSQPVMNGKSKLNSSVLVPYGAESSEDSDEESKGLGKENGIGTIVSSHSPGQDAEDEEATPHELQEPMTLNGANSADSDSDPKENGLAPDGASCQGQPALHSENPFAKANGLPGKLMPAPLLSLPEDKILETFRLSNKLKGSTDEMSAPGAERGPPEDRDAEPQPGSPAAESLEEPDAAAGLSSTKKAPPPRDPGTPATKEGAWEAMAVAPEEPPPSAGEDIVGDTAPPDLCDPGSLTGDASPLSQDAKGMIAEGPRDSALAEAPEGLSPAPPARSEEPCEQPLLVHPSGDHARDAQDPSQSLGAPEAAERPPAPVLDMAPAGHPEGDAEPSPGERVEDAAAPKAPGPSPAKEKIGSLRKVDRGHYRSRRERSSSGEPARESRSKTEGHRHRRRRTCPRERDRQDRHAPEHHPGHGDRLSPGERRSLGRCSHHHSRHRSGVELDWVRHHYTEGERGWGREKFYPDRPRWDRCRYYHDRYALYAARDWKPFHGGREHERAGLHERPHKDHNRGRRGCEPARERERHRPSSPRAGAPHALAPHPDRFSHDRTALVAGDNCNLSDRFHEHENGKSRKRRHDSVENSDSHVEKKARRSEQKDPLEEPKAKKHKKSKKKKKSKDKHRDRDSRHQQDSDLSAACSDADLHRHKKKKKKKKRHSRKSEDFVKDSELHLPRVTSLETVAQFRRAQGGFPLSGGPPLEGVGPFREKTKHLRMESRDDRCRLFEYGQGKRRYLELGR
Method in brief: (§1)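 Labelled DUBs from HEK293T lysate were NeutrAvidin-enriched, digested with LysC and trypsin, and run by diaPASEF LC-MS/MS. Before that, each 495 µg sample in Tris/CHAPS/IGEPAL buffer with protease inhibitors was treated in triplicate with fragment at 200 µM or vehicle for 3 h, then with Biotin-Ahx-Ub-VS at 0.5 µM final for 1 h. Values are average log2 ratios of fragment over vehicle by unpaired t-test, based on global-median-normalised Spectronaut label-free quantities from proteins with ≥2 unique peptides.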

[2] = target: USP46 (UniProt P62068)
USP46, sequence (P62068 whole entry): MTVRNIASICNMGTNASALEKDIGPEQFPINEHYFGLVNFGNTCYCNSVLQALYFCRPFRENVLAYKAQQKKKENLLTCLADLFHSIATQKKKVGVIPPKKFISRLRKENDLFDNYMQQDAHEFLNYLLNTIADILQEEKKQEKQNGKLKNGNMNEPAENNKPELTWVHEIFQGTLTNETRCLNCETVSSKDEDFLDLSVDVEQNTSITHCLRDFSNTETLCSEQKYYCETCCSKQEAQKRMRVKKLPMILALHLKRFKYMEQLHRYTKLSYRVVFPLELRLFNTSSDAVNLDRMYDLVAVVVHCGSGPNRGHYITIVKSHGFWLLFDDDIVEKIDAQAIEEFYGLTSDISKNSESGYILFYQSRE
Method in brief: as §1

[3] = target: T2, USP47 (UniProt Q96K76)
T2 sequence (whole entry): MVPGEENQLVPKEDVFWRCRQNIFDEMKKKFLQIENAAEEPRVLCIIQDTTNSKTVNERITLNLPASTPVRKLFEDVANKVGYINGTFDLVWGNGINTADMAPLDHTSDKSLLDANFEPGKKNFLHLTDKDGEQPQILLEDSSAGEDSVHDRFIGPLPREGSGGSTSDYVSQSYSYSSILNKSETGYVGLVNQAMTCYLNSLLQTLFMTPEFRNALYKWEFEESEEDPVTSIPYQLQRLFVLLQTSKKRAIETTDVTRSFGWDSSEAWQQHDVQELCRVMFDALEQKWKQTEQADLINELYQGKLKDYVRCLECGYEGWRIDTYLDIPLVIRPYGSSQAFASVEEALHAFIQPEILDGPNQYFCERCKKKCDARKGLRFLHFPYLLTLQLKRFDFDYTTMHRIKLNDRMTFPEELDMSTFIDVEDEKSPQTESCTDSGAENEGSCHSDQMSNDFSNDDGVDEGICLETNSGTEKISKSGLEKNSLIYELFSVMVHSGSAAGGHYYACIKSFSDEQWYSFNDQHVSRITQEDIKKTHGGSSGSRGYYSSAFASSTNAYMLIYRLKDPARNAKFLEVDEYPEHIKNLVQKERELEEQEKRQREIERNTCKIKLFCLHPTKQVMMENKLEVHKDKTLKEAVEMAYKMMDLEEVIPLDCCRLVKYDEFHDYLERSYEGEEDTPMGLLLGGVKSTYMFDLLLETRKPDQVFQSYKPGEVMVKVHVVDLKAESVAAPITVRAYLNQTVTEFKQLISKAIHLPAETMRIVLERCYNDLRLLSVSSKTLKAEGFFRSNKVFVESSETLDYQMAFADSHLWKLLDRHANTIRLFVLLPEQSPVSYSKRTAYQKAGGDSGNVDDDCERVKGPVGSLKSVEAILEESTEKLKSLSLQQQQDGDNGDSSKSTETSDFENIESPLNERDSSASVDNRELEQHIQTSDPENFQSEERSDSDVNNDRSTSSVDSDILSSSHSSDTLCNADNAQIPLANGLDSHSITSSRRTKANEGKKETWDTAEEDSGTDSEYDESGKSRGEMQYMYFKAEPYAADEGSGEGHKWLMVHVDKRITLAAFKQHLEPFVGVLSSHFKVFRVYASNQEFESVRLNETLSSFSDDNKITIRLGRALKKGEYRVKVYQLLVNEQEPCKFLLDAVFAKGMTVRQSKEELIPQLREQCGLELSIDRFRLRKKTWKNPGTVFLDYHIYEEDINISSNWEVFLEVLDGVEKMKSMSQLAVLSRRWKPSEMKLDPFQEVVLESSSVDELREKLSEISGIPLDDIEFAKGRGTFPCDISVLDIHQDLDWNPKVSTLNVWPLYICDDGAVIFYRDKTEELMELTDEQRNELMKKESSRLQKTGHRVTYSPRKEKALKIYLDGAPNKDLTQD
Method in brief: as §1

[4] = target: T3, USP48 (UniProt Q86UV5)
T3 sequence (whole entry): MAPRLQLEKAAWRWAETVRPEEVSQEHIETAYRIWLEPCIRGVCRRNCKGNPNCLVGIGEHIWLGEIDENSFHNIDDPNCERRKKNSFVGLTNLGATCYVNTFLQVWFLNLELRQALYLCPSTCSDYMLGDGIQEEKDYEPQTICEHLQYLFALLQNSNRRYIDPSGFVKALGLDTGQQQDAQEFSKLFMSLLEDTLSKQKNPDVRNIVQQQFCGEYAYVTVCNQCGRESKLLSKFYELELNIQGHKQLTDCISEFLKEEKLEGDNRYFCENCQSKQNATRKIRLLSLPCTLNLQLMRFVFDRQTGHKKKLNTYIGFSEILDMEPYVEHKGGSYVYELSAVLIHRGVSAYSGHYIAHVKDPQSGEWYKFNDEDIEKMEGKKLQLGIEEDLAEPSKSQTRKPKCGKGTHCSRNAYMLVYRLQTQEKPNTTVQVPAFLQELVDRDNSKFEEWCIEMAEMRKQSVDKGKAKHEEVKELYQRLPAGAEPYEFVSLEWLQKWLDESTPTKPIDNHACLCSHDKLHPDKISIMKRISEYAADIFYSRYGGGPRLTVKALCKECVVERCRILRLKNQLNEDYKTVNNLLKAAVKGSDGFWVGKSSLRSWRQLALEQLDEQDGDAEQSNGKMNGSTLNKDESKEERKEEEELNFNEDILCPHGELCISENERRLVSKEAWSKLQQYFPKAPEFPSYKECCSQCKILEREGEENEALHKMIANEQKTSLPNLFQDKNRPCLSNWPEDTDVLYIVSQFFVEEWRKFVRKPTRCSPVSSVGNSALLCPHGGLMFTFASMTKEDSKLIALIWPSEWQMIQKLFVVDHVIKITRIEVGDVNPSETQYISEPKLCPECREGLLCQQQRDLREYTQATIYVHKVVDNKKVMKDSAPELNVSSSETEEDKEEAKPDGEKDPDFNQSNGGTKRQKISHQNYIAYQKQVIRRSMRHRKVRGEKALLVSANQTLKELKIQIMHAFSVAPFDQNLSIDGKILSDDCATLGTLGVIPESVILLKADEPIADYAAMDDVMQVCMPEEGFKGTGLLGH
Method in brief: as §1

[5] = target: T4, USP5 (UniProt P45974)
T4 sequence (whole entry): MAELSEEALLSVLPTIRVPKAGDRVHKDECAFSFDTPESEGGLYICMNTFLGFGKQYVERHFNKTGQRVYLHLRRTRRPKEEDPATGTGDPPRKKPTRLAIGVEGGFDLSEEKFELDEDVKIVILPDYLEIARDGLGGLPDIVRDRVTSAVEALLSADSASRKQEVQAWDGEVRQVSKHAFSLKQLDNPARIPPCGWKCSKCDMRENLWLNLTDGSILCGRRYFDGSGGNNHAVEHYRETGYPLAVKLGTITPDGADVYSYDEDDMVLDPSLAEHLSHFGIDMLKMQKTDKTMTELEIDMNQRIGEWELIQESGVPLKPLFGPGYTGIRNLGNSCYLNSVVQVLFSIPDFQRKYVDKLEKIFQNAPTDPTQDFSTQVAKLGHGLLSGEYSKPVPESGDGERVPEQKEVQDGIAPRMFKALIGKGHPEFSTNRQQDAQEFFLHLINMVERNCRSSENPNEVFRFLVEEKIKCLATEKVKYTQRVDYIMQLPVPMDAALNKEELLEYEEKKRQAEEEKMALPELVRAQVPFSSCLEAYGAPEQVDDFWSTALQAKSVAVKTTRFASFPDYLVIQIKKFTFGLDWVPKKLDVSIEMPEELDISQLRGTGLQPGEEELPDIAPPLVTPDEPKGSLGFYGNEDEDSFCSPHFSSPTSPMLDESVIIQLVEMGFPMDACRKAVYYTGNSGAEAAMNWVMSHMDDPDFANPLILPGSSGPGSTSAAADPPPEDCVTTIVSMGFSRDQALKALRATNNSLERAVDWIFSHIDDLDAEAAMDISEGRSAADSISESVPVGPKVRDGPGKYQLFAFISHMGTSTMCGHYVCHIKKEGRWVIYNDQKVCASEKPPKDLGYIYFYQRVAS
Method in brief: as §1

[6] = target: USP54 (UniProt Q70EL1)
USP54, sequence (Q70EL1 whole entry): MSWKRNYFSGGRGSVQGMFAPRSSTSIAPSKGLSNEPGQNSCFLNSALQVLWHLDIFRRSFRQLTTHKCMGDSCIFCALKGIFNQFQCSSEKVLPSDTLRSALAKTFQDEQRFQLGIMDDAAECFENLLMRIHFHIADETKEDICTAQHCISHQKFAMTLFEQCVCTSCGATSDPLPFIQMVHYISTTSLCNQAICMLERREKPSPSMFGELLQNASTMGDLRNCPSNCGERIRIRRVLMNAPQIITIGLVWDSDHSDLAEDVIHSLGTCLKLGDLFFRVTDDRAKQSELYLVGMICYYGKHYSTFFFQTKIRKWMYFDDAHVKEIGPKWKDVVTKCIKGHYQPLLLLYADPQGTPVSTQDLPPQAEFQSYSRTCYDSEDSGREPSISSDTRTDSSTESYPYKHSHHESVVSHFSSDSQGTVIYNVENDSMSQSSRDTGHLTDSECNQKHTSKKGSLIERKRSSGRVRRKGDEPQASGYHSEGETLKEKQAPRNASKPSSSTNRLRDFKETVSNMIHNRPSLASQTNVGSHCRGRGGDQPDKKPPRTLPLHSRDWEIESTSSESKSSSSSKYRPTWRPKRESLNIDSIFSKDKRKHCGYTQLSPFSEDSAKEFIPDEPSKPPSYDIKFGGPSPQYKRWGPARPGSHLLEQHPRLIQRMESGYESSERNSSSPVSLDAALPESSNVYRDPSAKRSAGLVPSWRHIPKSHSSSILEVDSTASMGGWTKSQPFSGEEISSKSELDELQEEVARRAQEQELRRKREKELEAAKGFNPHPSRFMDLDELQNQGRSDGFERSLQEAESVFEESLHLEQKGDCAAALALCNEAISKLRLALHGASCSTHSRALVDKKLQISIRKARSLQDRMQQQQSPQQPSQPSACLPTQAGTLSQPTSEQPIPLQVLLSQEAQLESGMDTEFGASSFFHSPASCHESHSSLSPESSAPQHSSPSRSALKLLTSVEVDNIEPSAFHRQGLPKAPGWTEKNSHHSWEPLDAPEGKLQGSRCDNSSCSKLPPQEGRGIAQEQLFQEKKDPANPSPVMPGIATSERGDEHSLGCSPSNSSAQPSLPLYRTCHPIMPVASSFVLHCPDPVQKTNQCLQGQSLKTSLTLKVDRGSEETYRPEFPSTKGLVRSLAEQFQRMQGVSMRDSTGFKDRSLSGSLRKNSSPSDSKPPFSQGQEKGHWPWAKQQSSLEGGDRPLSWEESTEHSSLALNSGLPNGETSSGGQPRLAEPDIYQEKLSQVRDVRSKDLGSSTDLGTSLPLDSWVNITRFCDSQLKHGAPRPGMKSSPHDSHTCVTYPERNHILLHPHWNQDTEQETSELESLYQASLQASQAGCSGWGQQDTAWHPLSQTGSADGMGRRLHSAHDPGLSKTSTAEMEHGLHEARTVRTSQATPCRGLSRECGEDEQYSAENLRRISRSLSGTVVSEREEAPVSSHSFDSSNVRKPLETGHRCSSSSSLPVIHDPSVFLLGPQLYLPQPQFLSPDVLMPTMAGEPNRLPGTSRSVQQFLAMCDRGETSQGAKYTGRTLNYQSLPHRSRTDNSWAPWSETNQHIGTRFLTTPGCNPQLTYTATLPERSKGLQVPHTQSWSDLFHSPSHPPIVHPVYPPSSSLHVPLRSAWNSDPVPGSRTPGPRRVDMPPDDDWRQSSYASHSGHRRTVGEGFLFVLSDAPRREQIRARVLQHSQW
Method in brief: as §1

[7] = target: USP7 (UniProt Q93009)
USP7, sequence (Q93009 whole entry, looked up): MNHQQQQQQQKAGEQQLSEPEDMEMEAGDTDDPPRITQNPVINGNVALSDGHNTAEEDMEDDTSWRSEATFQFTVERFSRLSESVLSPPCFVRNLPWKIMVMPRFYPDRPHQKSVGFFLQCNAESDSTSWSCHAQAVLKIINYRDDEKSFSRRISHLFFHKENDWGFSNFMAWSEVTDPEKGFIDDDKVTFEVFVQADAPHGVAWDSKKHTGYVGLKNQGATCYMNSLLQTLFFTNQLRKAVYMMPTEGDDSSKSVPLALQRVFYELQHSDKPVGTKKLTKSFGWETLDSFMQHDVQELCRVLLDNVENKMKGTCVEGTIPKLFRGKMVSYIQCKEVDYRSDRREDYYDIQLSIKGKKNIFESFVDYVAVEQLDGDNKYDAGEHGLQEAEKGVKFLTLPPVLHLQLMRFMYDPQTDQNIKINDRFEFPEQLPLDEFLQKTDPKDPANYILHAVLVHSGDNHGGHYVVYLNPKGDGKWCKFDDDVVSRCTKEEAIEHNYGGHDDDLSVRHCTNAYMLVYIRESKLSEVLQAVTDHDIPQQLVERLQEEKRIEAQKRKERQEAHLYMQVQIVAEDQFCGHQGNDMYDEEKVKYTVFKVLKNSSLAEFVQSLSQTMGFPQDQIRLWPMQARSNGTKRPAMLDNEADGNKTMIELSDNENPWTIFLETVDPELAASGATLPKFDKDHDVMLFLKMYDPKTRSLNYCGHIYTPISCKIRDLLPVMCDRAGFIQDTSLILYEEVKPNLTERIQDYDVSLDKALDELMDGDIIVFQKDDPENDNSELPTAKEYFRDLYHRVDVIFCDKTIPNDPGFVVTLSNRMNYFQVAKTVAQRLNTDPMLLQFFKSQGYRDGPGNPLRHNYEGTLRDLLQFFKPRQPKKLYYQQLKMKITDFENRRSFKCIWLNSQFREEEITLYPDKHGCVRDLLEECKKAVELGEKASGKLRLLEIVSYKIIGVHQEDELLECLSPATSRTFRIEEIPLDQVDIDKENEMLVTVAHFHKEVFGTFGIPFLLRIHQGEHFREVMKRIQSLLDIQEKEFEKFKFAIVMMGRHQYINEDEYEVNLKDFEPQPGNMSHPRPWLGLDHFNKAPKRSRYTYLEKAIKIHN
Method in brief: as §1

[8] = target: T5, USP8 (UniProt P40818)
T5 sequence (whole entry): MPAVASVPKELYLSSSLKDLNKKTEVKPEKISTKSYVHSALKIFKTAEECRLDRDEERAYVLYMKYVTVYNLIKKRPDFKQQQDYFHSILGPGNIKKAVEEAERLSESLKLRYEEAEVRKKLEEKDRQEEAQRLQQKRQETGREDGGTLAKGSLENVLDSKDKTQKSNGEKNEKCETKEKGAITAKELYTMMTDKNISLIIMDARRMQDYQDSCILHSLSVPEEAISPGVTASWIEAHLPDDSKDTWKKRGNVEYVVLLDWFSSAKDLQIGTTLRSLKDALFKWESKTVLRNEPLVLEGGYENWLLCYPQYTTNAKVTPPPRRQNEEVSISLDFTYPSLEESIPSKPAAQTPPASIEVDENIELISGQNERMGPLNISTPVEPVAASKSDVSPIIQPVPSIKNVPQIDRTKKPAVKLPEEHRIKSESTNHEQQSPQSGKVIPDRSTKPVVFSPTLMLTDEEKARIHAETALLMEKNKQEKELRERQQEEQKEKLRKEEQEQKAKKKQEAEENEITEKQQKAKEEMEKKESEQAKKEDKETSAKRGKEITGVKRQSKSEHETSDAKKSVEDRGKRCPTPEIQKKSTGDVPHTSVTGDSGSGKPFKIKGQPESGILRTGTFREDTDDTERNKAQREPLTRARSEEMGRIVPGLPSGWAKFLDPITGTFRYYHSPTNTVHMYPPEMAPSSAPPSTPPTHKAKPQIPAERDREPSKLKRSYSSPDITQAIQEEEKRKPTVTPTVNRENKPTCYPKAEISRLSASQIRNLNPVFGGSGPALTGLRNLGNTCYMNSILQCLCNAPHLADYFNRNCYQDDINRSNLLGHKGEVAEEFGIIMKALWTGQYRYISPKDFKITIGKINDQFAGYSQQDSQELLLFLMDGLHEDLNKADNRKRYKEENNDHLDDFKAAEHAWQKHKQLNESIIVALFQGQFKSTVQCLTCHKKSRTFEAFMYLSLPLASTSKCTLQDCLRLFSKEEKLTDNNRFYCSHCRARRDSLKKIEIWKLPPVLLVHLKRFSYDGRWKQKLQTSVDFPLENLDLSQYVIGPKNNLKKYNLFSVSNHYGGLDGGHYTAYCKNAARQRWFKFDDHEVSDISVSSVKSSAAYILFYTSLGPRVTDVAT
Method in brief: as §1

Measured: log2 ratio of Biotin-Ahx-Ub-VS probe labelling

COc1cccc(CN(C)C(=O)CCl)c1
active: [7] -1.43
inactive: [1] -0.309 | [2] -0.0667 | [3] -0.35 | [4] -0.935 | [5] 0.462 | [6] 0.00406 | [8] 0.148
